Test results reported in PubChem BioAssay (NCATS).
Results filed as inconclusive are left out. Values without a mark were called inactive. Activity calls are given as the source filed them. Calls follow the shape of the dose curve; as a rule, active = well fitted inhibition curve with a large enough effect; inconclusive = small, poorly fitted or top-dose-only effect; inactive = flat fitted curve, though single readings scatter.

Target: Ubiquitin carboxyl-terminal hydrolase 1 (Homo sapiens) (UniProt O94782)
Sequence (O94782 whole entry, looked up): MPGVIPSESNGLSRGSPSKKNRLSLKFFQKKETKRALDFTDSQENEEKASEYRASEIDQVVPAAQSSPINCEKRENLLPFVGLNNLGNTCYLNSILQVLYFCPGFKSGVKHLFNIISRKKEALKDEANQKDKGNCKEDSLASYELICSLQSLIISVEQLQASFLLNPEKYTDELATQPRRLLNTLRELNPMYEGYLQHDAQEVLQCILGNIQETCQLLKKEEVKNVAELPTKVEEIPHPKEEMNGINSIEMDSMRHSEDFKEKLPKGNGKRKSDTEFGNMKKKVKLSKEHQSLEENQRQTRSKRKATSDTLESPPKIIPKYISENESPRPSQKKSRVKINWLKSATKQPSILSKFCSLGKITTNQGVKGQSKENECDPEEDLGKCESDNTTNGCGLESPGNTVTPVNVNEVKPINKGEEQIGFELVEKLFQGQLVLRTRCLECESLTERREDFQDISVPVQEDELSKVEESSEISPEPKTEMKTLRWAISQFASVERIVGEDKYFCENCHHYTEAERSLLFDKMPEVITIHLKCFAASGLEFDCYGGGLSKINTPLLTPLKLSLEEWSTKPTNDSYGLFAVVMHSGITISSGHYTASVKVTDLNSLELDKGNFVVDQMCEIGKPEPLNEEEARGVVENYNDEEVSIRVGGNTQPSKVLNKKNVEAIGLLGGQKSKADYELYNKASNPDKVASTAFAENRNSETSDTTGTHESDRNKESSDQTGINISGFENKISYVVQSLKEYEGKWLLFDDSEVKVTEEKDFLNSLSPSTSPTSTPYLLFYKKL
Assay: Inhibitors of USP1/UAF1: Pilot qHTS (AID 504865); also: nearly all actives have a fitted effect of over 35% in size;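 as to activity change, negative = inhibition: rhodamine fluorescence freed from ubiquitin-rhodamine substrate followed over time; top concentration of the series differs between compounds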
Conditions: purified USP1/UAF1, Ub-rhodamine cleavage fluorescence; series mostly up to 54.9 µM; activity change, negative = inhibition: at the top concentration
Source text: Deubiquitinating enzymes (DUBs) are a class of enzymes that can cleave isopeptide bond formed between the C-terminal carboxylate of ubiquitin and a lysine side-chain amino group on the target protein. Among them, ubiquitin specific proteases (USPs) constitute the largest DUB family. Human USPs are emerging as promising targets for pharmacological intervention because of their connection to a number of human diseases, including prostate, colon and breast cancer (1, 2), pediatric acute lymphoblastic leukemia (3), and familial cylindromatosis (4). The advantage of inhibiting USPs lies in the potential specificity of therapeutic intervention that can lead to better efficacy and reduce nonspecific side effects.
In a collaboration between the University of Delaware and the NIH Chemical Genomics Center, a high-throughput screen assay was developed to screen for USP1/UAF1 inhibitors. This miniaturized assay has a fluorescent read-out and is used to screen the NIH Molecular Libraries Small Molecule Repository (MLSMR) in order to identify a small molecule that inhibits USP1.
NIH Chemical Genomics Center [NCGC]
NIH Molecular Libraries Probe Centers Network [MLPCN]
Assay Submitter (PI): Zhihao Zhuang, University of Delaware
1. Priolo, C., et al. (2006) The isopeptidase USP2a protects human prostate cancer from apoptosis. Cancer Res 66, 8625-8632
2. Popov, N., et al. (2007) The ubiquitin-specific protease USP28 is required for MYC stability. Nat Cell Biol 9, 765-774
3. De Pitta, C., et al. (2005) A leukemia-enriched cDNA microarray platform identifies new transcripts with relevance to the biology of pediatric acute lymphoblastic leukemia. Haematologica 90, 890-898
4. Kovalenko, A., et al. (2003) The tumour suppressor CYLD negatively regulates NF-kappaB signalling by deubiquitination. Nature 424, 801-805
3 microliters of reagents (buffer in columns 3 and 4 as negative control and 1nM USP1/UAF1 complex in columns 1, 2, and 5-48) are dispensed into Greiner black solid bottom 1536-well assay plates. Compounds are then transferred via Kalypsys pin tool equipped with 1536-pin array (10nl slotted pins, V&P Scientific, San Diego, CA). Following an incubation step of 15 min at room temperature, 1ul of Ub-Rho substrate (150nM final concentration) is added to initiate the reaction. The plates are immediately centrifuged at 1000 rpm for 15 seconds, and subsequently transferred to a ViewLux high-throughput CCD imager (PerkinElmer) wherein kinetic measurements of fluorescence are acquired using 480 nm excitation/540 nm emission filter set (6 reads every 60 seconds, see Table 1). All reagents are diluted in an assay buffer consisting of 50mM HEPES (pH 7.8), 0.5mM EDTA, 0.1 mg/ml BSA, 1mM TCEP, and 0.01% Tween-20.
% is scaled to controls: 0 for no effect and ±100 for the full control effect; potency is read from the fitted curve at half-maximal effect.

Row | Compound | activity change, negative = inhibition | Potency
1 | COc1cccc(-c2ccc3ncnc(N4CCN(C)CC4)c3c2)c1 | -12% | –
2 | Cc1noc(C)c1-c1ccc2ncnc(N(C)C)c2c1 | -12.3% | –
3 | COc1ccc(-n2c(=O)c(-c3cccs3)nc3cnc(N(C)C)nc32)cc1 | -8.64% | –
4 | COc1ncc2nc(-c3cccs3)c(=O)n(CCc3ccccc3)c2n1 | -6.74% | –
5 | N#Cc1cccc(-c2cc(NCc3ccccc3)ncn2)c1 | -15.3% | –
6 | Cn1c(=O)c(CCc2ccccc2)nc2cnc(OCc3ccccc3)nc21 | -15.4% | –
7 | COCCn1c(=O)c(C)nc2cnc(N(C)C)nc21 | -7.38% | –
8 | O=c1cnc2cnc(N3CCNCC3)nc2n1Cc1ccc(F)cc1 | -7.16% | –
9 | COc1ccc(Oc2ncc3nc(-c4ccc(Cl)cc4)c(=O)n(C[C@H]4CCCO4)c3n2)cc1 | -9.94% | –
10 | COCCNc1ncnc2ccc(-c3ccoc3)cc12 | -6.06% | –
11 | FC(F)(F)c1ccccc1-c1cc(NCCN2CCOCC2)ncn1 | 0.916% | –
12 | O=c1c(-c2ccc(F)cc2)nc2cnc(N3CCNCC3)nc2n1Cc1ccc(F)cc1 | -22.8% | –
13 | COc1cccc(-c2cc(N(C)Cc3ccco3)ncn2)c1 | -13.5% | –
14 | Cn1c(=O)c(-c2cccs2)nc2cnc(N3CCNCC3)nc21 | -14.5% | –
15 | COc1ccc2[nH]cc(CCNc3ncncc3-c3c(C)noc3C)c2c1 | -12.1% | –
16 | COc1cccc(Cn2c(=O)c(-c3cccs3)nc3cnc(N(C)C)nc32)c1 | -8.13% | –
17 | CN(C)c1ncnc2ccc(-c3cccnc3)cc12 | -13.5% | –
18 | Cc1cnc(CNc2ncncc2-c2cccc(C#N)c2)cn1 | -1.91% | –
19 | Cn1cc(-c2nc3cnc(Oc4ccccc4)nc3n(C)c2=O)c2ccccc21 | -4.88% | –
20 | CC(/C=C1\SC(=S)N(CC(=O)O)C1=O)=C\c1ccccc1 | -10.9% [at 114 µM] | –

Row | Compound | activity change, negative = inhibition | Potency
21 | CNc1nc(-c2ccc3c(c2)OCO3)nc2ccccc12 | -15.2% | –
22 | O=c1cnc2cncnc2n1Cc1ccc(F)cc1 | -9.39% | –
23 | Cc1nc2cncnc2n(Cc2ccccc2)c1=O | -3.31% | –
24 | COc1ccc(CCNC[C@@H](O)c2ccc(O)cc2)cc1OC | -9.8% [at 114 µM] | –
25 | COCCn1c(=O)c(-c2cc(F)cc(F)c2)nc2cnc(N3CCOCC3)nc21 | -5.08% | –
26 | CN(C)c1ccc(-c2nc(N(C)Cc3ccco3)c3ccccc3n2)cc1 | -14.1% [at 114 µM] | –
27 | CN(C)c1ncnc2ccc(-c3ccoc3)cc12 | -15.3% | –
28 | c1cncc(CNc2ncncc2-c2cccnc2)c1 | -6.94% | –
29 | COc1ccccc1CNc1ccnc(-c2ccoc2)n1 | – | 50.1 µM (active)
30 | CCNc1ncc2ncc(=O)n(CCOC)c2n1 | -3.45% | –
31 | CN(Cc1ccco1)c1ncncc1-c1cccc(C#N)c1 | -6.74% | –
32 | CNc1nc(-c2ccccc2CN(C)C)nc2ccccc12 | -4.95% | –
33 | COc1ccc(-c2nc3cnc(N4CCNCC4)nc3n(-c3ccc(OC)cc3)c2=O)cc1 | -14.7% | –
34 | O=c1c(CCc2ccccc2)nc2cnc(N3CCNCC3)nc2n1C1CC1 | -4.53% | –
35 | COc1ccc(CNc2ncnc3ccc(-c4ccccc4CN(C)C)cc23)c(OC)c1 | -11.6% [at 114 µM] | –
36 | CN(C)c1ccnc(-c2ccccc2C(F)(F)F)n1 | -10.8% [at 114 µM] | –
37 | c1csc(CNc2ncnc3ccc(-c4ccoc4)cc23)c1 | -26% | –
38 | O=c1cnc2cnc(N3CCOCC3)nc2n1CCc1ccccc1 | -13.5% | –
39 | COc1ccc(Oc2ncc3nc(C)c(=O)n(-c4ccccc4)c3n2)cc1 | -9.96% | –
40 | COc1ncc2nc(-c3cc(F)cc(F)c3)c(=O)n(C)c2n1 | -5.33% | –
